Assay outcomes from PubChem BioAssay.
This is a sample that favours compounds with a hit; in the whole collection about 3.2% have one here.
DENV2 CPE – protects cells from dengue virus 2 cytopathic effect | DENV2-infected cells, cytopathic effect rescue, plate reader | CPE inhibition, % at 9.99 µM | 1.7% of 350,000 active; in the data active = CPE inhibition above about 20%, passing the limit was not always enough; tested in BHK-21 cells;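 note: 0% = median of neutral control wells and 100% = median of positive control wells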
Ecoli rRNA inh – inhibitors of bacterial rRNA selective over humanized ribosomes; E. coli WT GFP vs humanized-ribosome RFP mutants, fluorescence, 24 h; hits give low values; DMSO median 0, no signal -100; GFP signal change (wild-type ribosome), % (test concentration not listed); 1.6% of 350,000 active; AID 720706;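 active = significant combined selectivity score with lowered wild-type GFP, culture density cut under 30%, mutant RFP and density less affected; inactive = any of these conditions unmet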
INS-1E GSIS act – GLuc luminescence reporter in INS-1E cells, primary screen for activators of glucose-dependent secretion of insulin; INS-1E GLuc reporter insulin secretion, 2-3 h; activation, % at 16.6 µM; 0.61% of 370,000 active;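 active = lowest replicate activation of at least 40%, so every replicate reaches that level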;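 note: 0% = median of neutral control wells and 100% = median of IBMX positive control wells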
PGC1a acetyl inh – lowers PGC1a acetylation signal in U2OS cells | 0.17% of 350,000 active | AlphaScreen anti-acetyl-lysine; with virally co-expressed GCN5 acetyltransferase | AID 651687 | inhibition, % at 15.6 µM;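 active = every replicate shows inhibition of at least 40%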;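 note: 0% = neutral control wells and 100% = positive control wells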
CaV13 FRET inh – Disruptors of the CACNA1D IQ motif to Ca2+-dependent inactivation inhibitor domain association, primary screening, Förster resonance energy transfer in intact living … | inhibition, % at 12.3 µM | HEK cells, CFP/YFP FRET ICDI-IQ, plate reader, 10 min; percent FRET-ratio fall versus neutral wells | 0.098% of 340,000 active | AID 743397;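 active = mean replicate inhibition of at least 30% and at least 1% of replicates passing that level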;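 note: 0% = median of the neutral control wells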
ERAP1 inh – inhibitors of human ERAP1 aminopeptidase | inhibition, % at 10.7 µM | Q9NZ08 | recombinant ERAP1, Leu-AMC fluorescence, 60 min | 0.15% of 340,000 active;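 active = mean replicate inhibition of at least 30%, or all replicates individually reaching that 30% level; inactive = mean below 30% and not every replicate reaching it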;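 note: 0% = neutral control wells and 100% = L-leucinethiol positive control wells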
The depositor's hits bear a star; ? = inconclusive; / = no result given.

SMILES | DENV2 CPE | Ecoli rRNA inh | INS-1E GSIS act | PGC1a acetyl inh | CaV13 FRET inh | ERAP1 inh
COCC(=O)Nc1ccc2c(c1)OC[C@@H](C)NC[C@H](C)[C@@H](OC)CN(C)C2=O | 9 | 1 | 20 | / | / | 0
O=C(C1=C[C@H](C2CC2)C[C@H](OCCCCO)O1)N1CCN(Cc2ccc3c(c2)OCO3)CC1 | 1 | 8 | 0 | -13 | -10 | -3
CO[C@H]1CN(C)C(=O)c2ccc(NC(=O)c3ccc4c(c3)OCO4)cc2OC[C@H](C)N(CCC(F)(F)F)C[C@@H]1C | 0 | 0 | -21 | -10 | / | 3
COc1ccc(NC(=O)Nc2ccc3c(c2)C(=O)N([C@@H](C)CO)C[C@@H](C)[C@H](CN(C)C(=O)Cc2ccccc2)OCCCC[C@H](C)O3)cc1 | -14 | 0 | 0 | 5 | / | 2
COc1ccc(NC(C)(C)c2nnnn2-c2c(C)cccc2C)cc1 | 2 | -25* | -34 | / | -4 | 10
NNC(=O)c1cccc(S(=O)(=O)Nc2cc(Cl)ccc2Cl)c1 | -1 | -20* | -17 | 13 | -3 | /
CCOc1ccc(C(=O)Nc2ccc(CN3CCOCC3)cc2)cc1Br | 37* | 7 | 15 | 6 | -2 | -3
Cc1nnc(SCC(=O)Nc2ccccc2F)n1Cc1ccco1 | 64* | 14 | -7 | -1 | -5 | -5
COc1ccc2c3c(n(C)c2c1)[C@H](CO)N(C)CC31CN(C(=O)CN2CCOCC2)C1 | ? | 3 | 11 | 10 | / | 2
Cc1cccc(C)c1NC(=O)c1cccc(C(=O)Nc2c(C)cccc2C)n1 | 0 | -25* | 16 | -38 | -5 | 3
COc1ccc(NC(=O)Cc2c(SC)c3ccccc3n2Cc2ccccc2)cc1 | / | / | 97* | / | -5 | /
NC(=O)c1nsc(C(=O)N(c2ccccc2)C(C(=O)NC2CCCC2)c2ccc3ncccc3c2)c1N (stereo not drawn) | 39* | 7 | 2 | / | -3 | 2
CSS(=O)(=O)c1cccc2cccnc12 | 5 | 19 | -3 | -7 | -5 | 85*
COc1cc(/C=C/C(=O)OCC(=O)NCCCc2ccccc2)cc(OC)c1OC | 12 | -18* | 10 | -8 | -15 | -1
Cc1noc(C)c1S(=O)(=O)N(C)C[C@H]1OCCCC[C@@H](C)Oc2ccc(NS(=O)(=O)c3ccc(Cl)cc3)cc2C(=O)N([C@@H](C)CO)C[C@@H]1C | 31* | -2 | -14 | -14 | / | 5
O=S(=O)(N[C@@H]1CC[C@H](CCn2cc(C3(O)CCCC3)nn2)O[C@H]1CO)c1ccc(Cl)cc1 | 14 | -3 | 6 | -15 | / | 0
CC(C)NC(=O)Nc1ccc2c(c1)C(=O)N([C@H](C)CO)C[C@H](C)[C@@H](CN(C)C(=O)CCC(F)(F)F)OCCCC[C@@H](C)O2 | -1 | 0 | 39 | -7 | / | -1
Cc1nc2c(OCCC3CCCCC3)cccn2c1N(C)C(=O)CCC1CCCC1 | 41* | -12 | -1 | 7 | -4 | 1
C[C@H](CO)N1C[C@H](C)[C@@H](CN(C)C)Oc2c(NC(=O)Cc3cn(C)c4ccccc34)cccc2C1=O | / | 0 | -9 | / | / | /
CC(=O)Oc1ccccc1C(=O)OCO/N=[N+](\[O-])N1CCCC1 | 0 | / | / | -8 | / | 3
CCNC(=S)N/N=C/c1ccc(OCCOc2ccccc2C)cc1 | / | / | 137* | 24 | -7 | /
Fc1cccc(CSc2ccc(-c3ccc4c(c3)OCO4)nn2)c1 | -15 | 2 | -2 | 4 | -5 | 0
Cc1ccccc1-c1cnc2c(c1)C(=O)N([C@H](C)CO)C[C@H](C)[C@@H](CN(C)CC1CCCC1)O2 | 5 | 3 | 8 | -10 | / | 1
C=CCn1c(SCC(=O)NNC(=O)Nc2ccc(C)cc2)nnc1-c1ccccc1 | -4 | 8 | -6 | / | -20 | 2
CCCC#Cc1ccc2c(c1)O[C@@H](CN(C)CC1CCCC1)[C@H](C)CN([C@H](C)CO)S2(=O)=O | 60* | -1 | -8 | 2 | / | 0
SMILES | DENV2 CPE | Ecoli rRNA inh | INS-1E GSIS act | PGC1a acetyl inh | CaV13 FRET inh | ERAP1 inh
O=C(NC(=O)c1ccccc1F)OCc1ccc(Cl)cc1Cl | 3 | -40* | -11 | / | -5 | -1
C[C@H](CO)N1C[C@H](C)[C@H](CN(C)S(=O)(=O)c2ccc(F)cc2)OCCCC[C@H](C)Oc2ccc(NC(=O)c3ccncc3)cc2C1=O | -3 | -5 | -12 | 3 | / | 1
CC(=Cc1ccccc1)C=C1SC(=S)N(CCCC(=O)Nc2ccc(C(=O)O)cc2)C1=O | 8 | -23* | -24 | / | -7 | /
CCS(=O)(=O)N1CC2(C1)[C@H](c1ccccc1)[C@@H](CO)N2Cc1ccccn1 | -1 | -1 | 4 | 1 | / | -3
C=CCn1c(CCSCc2ccc(OC)c(C)c2)n[nH]c1=S | 0 | -19* | 17 | 4 | -14 | /
COc1ccc(C(=O)Oc2cc(N)n(S(=O)(=O)c3ccccc3)n2)cc1 | / | 14 | 3 | / | 97* | -5
CC(=O)Nc1ccc(S(=O)(=O)N(Cc2cccnc2)Cc2cc3ccccc3[nH]c2=O)cc1 | 17 | -6 | 14 | / | -3 | 4
COc1cccc(-c2csc3ncnc(Sc4nnnn4C)c23)c1 | -3 | -1 | 53* | 0 | -6 | 4
CCOC(=O)[C@]12CCCC=C1N(Cc1ccccc1)C(=O)[C@H](CC(=O)NCc1cccs1)C2 | 55* | -7 | -23 | / | / | 0
CN1C(=O)c2cc(NC(=O)C3CCCC3)ccc2OC[C@@H]2O[C@@H](CC(=O)NCC3CC3)CC[C@H]21 | -14 | 2 | 10 | -5 | / | 3
CCc1cc(C(=O)N2CCCC(CCC(=O)N3CCN(c4ccccn4)CC3)C2)no1 (stereo not drawn) | 0 | 0 | -7 | 10 | -7 | 2
C[C@H](CO)N1C[C@H](C)[C@H](CN(C)Cc2ccc(Oc3ccccc3)cc2)Oc2c(NC(=O)Nc3ccc(C(F)(F)F)cc3)cccc2C1=O | -8 | -1 | -19 | -18 | / | -3
CCOC(=O)c1ccc(N2N=C(C)/C(=C/C=C/c3ccco3)C2=O)cc1 | / | / | / | 10 | -5 | /
CCCC#Cc1ccc([C@@H]2[C@H]3CN(Cc4cncnc4)CCCCN3[C@H]2CO)cc1 | 29* | 1 | -4 | -1 | / | -2
COCC(=O)N1[C@H](C#N)[C@@H](c2ccccc2C2=CCCCC2)[C@H]1CO | ? | -3 | 0 | 0 | / | -4
COc1ccccc1C#Cc1ccc([C@H]2[C@@H](CO)N3CCCCN(C(=O)C4CC4)C[C@H]23)cc1 | -3 | / | / | -27 | / | 5
COc1ccc(CN2CC3(CCN(C(=O)C4CC4)CC3)c3c(n(C)c4cc(OC)ccc34)[C@@H]2CO)cc1 | -8 | 4 | -12 | / | / | -2
COc1ccc2[nH]c3c(=O)n4c(nc3c2c1)SCCC4 | 0 | -28* | 6 | -15 | -7 | 0
Cc1cc(C)c(NC(=O)CN2C(=O)NC3(CCCCC3)C2=O)c(C)c1 | 0 | 4 | 0 | -12 | -7 | 2
